# Results as given in PubChem BioAssay (NCATS).
# Results filed as inconclusive are left out. A number with no mark means an inactive call. Active and inactive are the calls of the source. Calls follow the shape of the dose curve; as a rule, active = well fitted cell-killing curve with a large enough effect; inconclusive = small, poorly fitted or top-dose-only effect, or effect the other way; inactive = flat fitted curve, though single readings scatter.
# Test system: PA-1
# Assay: Primary qHTS to identify gynecologic anti-cancer compounds using libraries of approved drugs and bioactive compounds (AID 1345084); also: nearly all actives have a fitted effect of over 55% in size
# Details: Gynecologic cancer cell panel viability, ATPlite luminescence, 48 h; series mostly up to 57.5 µM; activity change, negative = cytotoxicity: at the top concentration
# How it was run: (§1)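 48 h compound exposure at 37 C, 5% CO2; five-point qHTS. ATPlite luminescence readout of cell ATP.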
# % is scaled to controls: 0 for no effect and ±100 for the full control effect.
Structure (SMILES),"activity change, negative = cytotoxicity [%]",Potency
CN(C)c1ccc(C2Nc3ccc4ccccc4c3C3=C2C(=O)CC(C)(C)C3)cc1Br (stereo unspecified),7.65,
COc1ccc2nc(S(=O)Cc3ncc(C)c(OC)c3C)[nH]c2c1 (stereo unspecified),-18.5,
CCC(C)n1ncn(-c2ccc(N3CCN(c4ccc(OC[C@H]5CO[C@](Cn6cncn6)(c6ccc(Cl)cc6Cl)O5)cc4)CC3)cc2)c1=O (stereo partly specified),-6.9,
Cc1ccnc(NS(=O)(=O)c2ccc(NC(=O)Nc3ccc(S(=O)(=O)Nc4nccc(C)n4)cc3)cc2)n1,11.4,
OC(CN1CCC(Cc2ccc(F)cc2)CC1)c1ccc(Cl)cc1 (stereo unspecified),2.14,
NC(=O)c1cnccn1,6.7,
CC[C@@H](C)[C@H](NC(=O)[C@H](CC1CCCCC1)NC(=O)c1ccno1)C(=O)N1CCC2(CCc3ccccc32)CC1,2.7,
Cc1ccc(N(CC2=NCCN2)c2cccc(O)c2)cc1,6.93,
C[C@@H]1CN(Cc2ccc(F)cc2)[C@@H](C)CN1C(=O)c1cc2c(C(=O)C(=O)N(C)C)cn(C)c2cc1Cl,4.65,
Cc1cn[nH]c1,-0.238,
Cc1n[nH]c(C)c1Cc1sc2c(c1C(=O)N1C[C@H](O)CO1)c(=O)n(C)c(=O)n2CC(C)C,0.952,
CCCc1nn(C)c2c(=O)[nH]c(-c3cc(S(=O)(=O)N4CCN(C)CC4)ccc3OCC)nc12,,inactive
NNCCc1ccccc1,1.7,

# Test system: SKOV3
# Assay: as above
# Details: Gynecologic cancer cell panel viability, ATPlite luminescence, 48 h; series mostly up to 57.5 µM; activity change, negative = cytotoxicity: at the top concentration
# How it was run: as §1
row,Structure (SMILES),"activity change, negative = cytotoxicity [%]"
1,CN(C)c1ccc(C2Nc3ccc4ccccc4c3C3=C2C(=O)CC(C)(C)C3)cc1Br (stereo unspecified),5.01
2,COc1ccc2nc(S(=O)Cc3ncc(C)c(OC)c3C)[nH]c2c1 (stereo unspecified),-20.7
3,CCC(C)n1ncn(-c2ccc(N3CCN(c4ccc(OC[C@H]5CO[C@](Cn6cncn6)(c6ccc(Cl)cc6Cl)O5)cc4)CC3)cc2)c1=O (stereo partly specified),-7.67
4,Cc1ccnc(NS(=O)(=O)c2ccc(NC(=O)Nc3ccc(S(=O)(=O)Nc4nccc(C)n4)cc3)cc2)n1,17.3
5,OC(CN1CCC(Cc2ccc(F)cc2)CC1)c1ccc(Cl)cc1 (stereo unspecified),0
6,NC(=O)c1cnccn1,22.9
7,CC[C@@H](C)[C@H](NC(=O)[C@H](CC1CCCCC1)NC(=O)c1ccno1)C(=O)N1CCC2(CCc3ccccc32)CC1,19
8,Cc1ccc(N(CC2=NCCN2)c2cccc(O)c2)cc1,-4.12
9,C[C@@H]1CN(Cc2ccc(F)cc2)[C@@H](C)CN1C(=O)c1cc2c(C(=O)C(=O)N(C)C)cn(C)c2cc1Cl,2.25
10,Cc1cn[nH]c1,-8.06
11,Cc1n[nH]c(C)c1Cc1sc2c(c1C(=O)N1C[C@H](O)CO1)c(=O)n(C)c(=O)n2CC(C)C,-1.34
12,CCCc1nn(C)c2c(=O)[nH]c(-c3cc(S(=O)(=O)N4CCN(C)CC4)ccc3OCC)nc12,-3.17
13,NNCCc1ccccc1,-3.28
